Screening data from PubChem BioAssay.
Compounds with a hit are over-represented: about 21% of the library has one in this group of screens.
Sm TGR inh: qHTS Assay for the Inhibitors of Schistosoma Mansoni Peroxiredoxins | Potency, µM (highest dose often 114 µM), for the others: at the top dose activity change, negative = inhibition, usual class: inhibitors | purified TGR, DTNB reduction, TNB absorbance 405 nm | Schistosoma mansoni thioredoxin glutathione reductase (TGR), Q962Y6 | AID 485364, 2010 | hit rate 3% among 360,000; also: potency is read from the fitted curve at half-maximal effect; % is scaled to controls: 0 for no effect and ±100 for the full control effect; nearly all actives have a fitted effect of over 60% in size
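Kinetic colorimetric format: TGR-catalysed, NADPH-driven DTNB reduction monitored via TNB absorbance. Enzyme dispensed at 20 nM; compound exposure 15 min at room temperature before reaction start.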
NS1 inh: qHTS Assay for Inhibitors of Influenza NS1 Protein Function; Potency, µM (series often up to 46.1 µM), without a hit: at the top dose activity, positive = more growth; hit rate 0.4% among 270,000; calls by dose curve; also: potency is read from the fitted curve at half-maximal effect; actives are rising curves; nearly all actives have a fitted effect of over 50% in size
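Read-out: OD600 growth recovery of NS1-expressing budding yeast. Cells grown overnight at 30C in -URA glucose medium, washed, resuspended and diluted 1:100 in 2% galactose assay medium, pH 6.0. Same strain lacking NS1 served as positive control.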
Pf growth 48h: Primary qHTS for delayed death inhibitors of the malarial parasite plastid, 48 hour incubation. P. falciparum luciferase growth in erythrocytes, 48 h. Potency, µM (top dose mostly 28.7 µM), without a hit: at the highest dose activity change, negative = inhibition, most hits filed as inhibitors. hit rate 5.9% among 310,000. AID 504832, 2011; also: potency is read from the fitted curve at half-maximal effect; % is scaled to controls: 0 for no effect and ±100 for the full control effect
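In quantitative HTS format, infected erythrocytes bearing luciferase-reporter parasites were treated for a single generation at 37 C. Luminescence after adding detection reagent served as the growth measure.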
Shiga inhibitor: A qHTS for Small Molecule Inhibitors of Shiga Toxin; inhibition, % at 38.7 µM; hit rate 9.2% among 290,000; Vero cells, Shiga toxin protein synthesis inhibition reporter; in the data active = inhibition mostly above about 28%, no sharp cut-off; inactive = mostly below about 43%; also: 0% is about no effect
Pf growth 96h: Primary qHTS for delayed death inhibitors of the malarial parasite plastid, 96 hour incubation | hit rate 6.9% among 320,000 | P. falciparum luciferase reporter growth, 96 h | Potency, µM (doses to about 28.7 µM), without a hit: at the top dose activity change, negative = inhibition, actives largely listed as inhibitors; also: potency is read from the fitted curve at half-maximal effect; % is scaled to controls: 0 for no effect and ±100 for the full control effect
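Plates of compound plus infected erythrocytes (2% hematocrit, 0.05% parasitemia final) incubate 96 hours, 37 C, 5% CO2. Detection reagent added; reduced luminescence from the parasites' luciferase reporter flags inhibition.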
CHX counter: Cycloheximide Counterscreen for Small Molecule Inhibitors of Shiga Toxin | cell reporter, cycloheximide protein synthesis inhibition counterscreen | max response, % | hit rate 12% among 300,000 | AID 2314, 2010; in the data active = max response mostly above about 13%, no sharp cut-off; inactive = mostly below about 14%; also: read at 38.3 µM for the half of the compounds with a filed dose; 0% is about no effect
NS1 inh valid: Assay for Inhibitors of Influenza NS1 Protein Function: Hit Validation. shares compounds with NS1 inh. influenza NS1 function cell assay, 15-point titration. activity change, negative = inhibition, % at 32.9 µM. 1,400 tested, under 10 active; calls by dose curve; also: 0% is about no effect
PR8 titer: Assay for Inhibitors of Influenza NS1 Protein Function: Influenza virus replication assay in MDCK cells infected with virus A/PR/8/34 | hit rate 30% among 95 | MDCK infected influenza A/PR/8/34, virus titer TCID50; active compounds read low | virus titer (log TCID50), log10 TCID50 at 5 µM | shares compounds with NS1 inh; call rule not given here
The depositor's hits bear a star; ? = inconclusive; nt = no result shown; ! = a repeat was not active. Unless noted, calls follow the shape of the dose curve; as a rule, active = well fitted curve in the direction sought with a large enough effect; inconclusive = small, poorly fitted or top-dose-only effect, or another doubt; inactive = no such curve, though single readings can be large; an effect the other way counts as inactive or inconclusive.

SMILES | Sm TGR inh | NS1 inh | Pf growth 48h | Shiga inhibitor | Pf growth 96h | CHX counter | NS1 inh valid | others
COc1ccc(Br)cc1C1C(C(=O)Nc2ccc(C)cc2C)=C(C)Nc2ncnn21 (centres undefined) | -3.3% | nt | nt | nt | nt | nt | nt
CC(=O)Nc1ccc(Nc2ncnc3ccccc23)cc1 | 8.7% | ? | 97.5% | 25.9 | 87.8% | 14.2* | 11.4 | PR8 titer=8.5
CCOC(=O)CN1CC23C=CC(O2)C(C(=O)Nc2ccc(OC)cc2OC)C3C1=O (centres undefined) | -5.1% | 3.16µM* | 16.6% | 10.4 | ? | 12.0 | -2.4
CN(C(=O)COC(=O)CCc1c[nH]c2ccccc12)C(c1ccccc1)c1ccccc1 | 13.1% | 8.91µM* | 11.7µM* | 8.3 | 10.4µM* | 9.9 | -13.6
Cc1ccc(NC(=O)c2ccco2)c(NC(=O)Cc2cccs2)c1 | 32.6% | -1.8% | 12.1% | 12.4 | nt | 1.0 | nt
O=C(c1cc(NC(=O)C23CC4CC(CC(C4)C2)C3)cc(NC(=O)C23CC4CC(CC(C4)C2)C3)c1)N1CCCCC1 | -3.3% | 11.2µM* | 1.85µM* | 1.4 | 1.47µM* | -5.0 | 11.7
Cc1ccccc1N1C(=O)CC1(C#N)c1ccc(OCc2ccccc2)cc1 (centres undefined) | -5.7% | -34.4% | ? | 10.2 | ? | 0.7 | nt
Cc1cc(C(=O)O)ccc1-n1c(C)cc(/C=C2\SC(=O)NC2=O)c1C | ? | 11.2µM* | 7.0% | 12.9 | ? | -2.2 | 17.4
O=C(NCCCN1CCOCC1)c1ccc2c(c1)N(Cc1cccc(Cl)c1)C(=O)CS2 | -9.0% | -1.6% | ? | -12.8 | -15.8% | -6.9 | nt
Cc1ccc(S(=O)(=O)N2CCN(C(=O)Cc3ccc4c(c3)OCCO4)CC2)cc1C | -2.7% | 5.8% | -13.2% | 9.4 | 1.5% | 7.4 | nt
Cc1c(C(=O)OCC(=O)N2CC(C)OC(C)C2)oc2ccc(Br)cc12 (centres undefined) | 3.8% | 0.447µM* | -7.6% | 11.0 | -0.8% | 4.4 | ?
S=C(Nc1ccc(Oc2ccc(NC(=S)NC3CCCCC3)cc2)cc1)NC1CCCCC1 | 2.3% | 11.2µM* | ? | 37.1 | 0.0% | 4.4 | -2.9
COCc1cc(C)nc2sc(C(=O)N3CCN(c4ccccc4)CC3)c(N)c12 | -0.8% | -47.0% | nt | 17.6 | 19.3% | 3.4 | nt
Cc1ccc(-n2nc3c(c2NC(=O)/C=C\c2ccc4c(c2)OCO4)CSC3)c(C)c1 | -13.5% | 8.91µM* | ? | -21.1 | 13.1µM* | -4.1 | 2.8
CCOc1ccc(NC(=O)CNC(=O)Cc2ccccc2)cc1 | -1.3% | 10.8% | 2.4% | 1.9 | 39.4% | -2.5 | nt
O=C(NC(NCc1ccccc1)C(Cl)(Cl)Cl)c1cccnc1 (centres undefined) | 7.3% | -6.9% | -2.9% | -3.9 | 24.0% | -1.1 | nt
O=C(O)c1ccncc1.O=C(O)c1ccncc1.[NH2-].[NH2-].[Pt] | nt | 2.6% | nt | nt | nt | nt | nt
O=C(NCc1ccccc1Br)c1cnc2sc(N3CCCCCC3)nn2c1=O | 3.0% | nt | nt | nt | nt | nt | nt
O=C(CSCc1ccccc1)Nc1cccc(C(=O)Nc2ccccc2C(=O)O)c1 | -30.6% | 25.6% | -5.7% | -4.8 | 0.0% | -4.2 | nt
CCCCCC(C)NC(=S)NC(=O)c1cc(S(=O)(=O)N2CCOCC2)ccc1C (centres undefined) | -12.3% | 20µM* | ? | -6.9 | 11.7µM* | -3.5 | -37.1
Cc1cc(NCCNC2=CC(=O)CCC2)nc2ccccc12 | -3.5% | 8.1% | ? | 6.7 | ? | -3.9 | nt
CC(C)c1ccccc1-n1c(SCC(=O)N2CCc3ccccc3C2)nc2ccccc2c1=O | -10.6% | 22.4µM* | 1.47µM* | -10.3 | 5.86µM* | 9.0 | -7.2
COC(=O)c1c(C)oc2ccc(N(C(=O)c3ccncc3)S(=O)(=O)c3ccc4ccccc4c3)cc12 | 2.5% | 11.2µM* | 3.5% | 12.4 | -0.4% | -3.4 | 3.2
COc1ccc(C(=O)N2CCC(n3nccc3NC(=O)C3CCOC3)CC2)cc1 (centres undefined) | 73.0% | 2.9% | -8.6% | 8.2 | -13.6% | 3.9 | nt
Cc1ccc2nc(SCc3ccc([N+](=O)[O-])cc3)nc(C)c2c1 | 10.1% | -2.3% | 2.0% | 13.1 | 3.3% | -2.2 | nt
SMILES | Sm TGR inh | NS1 inh | Pf growth 48h | Shiga inhibitor | Pf growth 96h | CHX counter | NS1 inh valid | others
O=C(Nc1ccc(F)cc1Cl)n1ncc2cc(Cl)ccc21 | -4.2% | nt | nt | nt | nt | nt | nt
Cc1cccc(N2CCn3c2nc2c3c(=O)n(C/C=C/c3ccccc3)c(=O)n2C)c1 | -26.6% | nt | nt | nt | nt | nt | nt
CCCC(C)NC(=O)C1c2ccccc2Oc2ccccc21 (centres undefined) | -3.0% | 21.3% | 7.6% | 9.7 | ? | 5.3 | nt
COc1ccc(C2(CNC(=O)CCC(=O)O)CCCC2)cc1 | 4.8% | 12.6µM* | 0.6% | -10.8 | nt | -0.1 | 8.7
O=C(Cc1ccccc1)Nc1ccccc1C(=O)Nc1ccc(C(=O)O)cc1 | 5.7% | nt | 0.0% | 7.7 | -10.5% | 3.5 | nt
CCn1c(CNC(=O)Cc2ccc(OC)cc2)nnc1SCC(=O)NC1CCCCC1 | -2.2% | -10.9% | nt | 0.9 | ? | -1.4 | nt
Cc1ccccc1N1C(=O)NC(=O)/C(=C\c2ccc3c(c2)CCCN3Cc2ccccc2)C1=O | ? | ? | 2.3% | 22.1 | 1.5% | 11.9 | -31.1
Cc1cccc(NC(=S)/N=C(\N)Nc2nc(C)c3ccccc3n2)c1 | 5.6% | 10µM* | -2.0% | 49.9 | 10.4µM* | 29.8* | -37.0
CCOCCc1nnc(NC(=O)c2cc(OC)c(OC)c(OC)c2)s1 | -0.9% | -7.2% | -7.6% | -6.8 | nt | -2.5 | nt
Cc1ccc(C(=O)CSc2nnc(CNc3nc(-c4ccccc4)cs3)n2C)cc1 | -23.0% | 3.16µM* | ? | 24.5 | 13.1µM* | 18.6 | -16.0
Cc1cccc(NC(=O)Cn2c(=O)n(CCc3c[nH]c4ccccc34)c(=O)c3cccnc32)c1 | -12.0% | 3.98µM* | ? | 31.4 | 52.2% | 6.2 | -4.5
Cc1n[nH]c(C)c1CCc1nc2c3ccccc3nc(SCC(N)=O)n2n1 | 1.5% | 3.16µM* | 48.6% | 3.8 | ? | 3.2 | -7.0
